Source: PubChem BioAssay
Most compounds without a hit are left out; they make up all but 4.1% or so of the library.
hcDAF12 agonist – activates DAF-12 receptor from parasite H. contortus | HEK293 hcDAF-12 lit1-tk-luc reporter, luminescence; 0% DMSO, 100% Δ7-dafachronic acid | activation, % at 6.8 µM | actives 1.4% (n = 370,000) | AID 652067;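 active = activation above the mean of all tested compounds plus 3 SD, cut at about 5.5% in these data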;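 note: 100% = response to 3 µM Δ7-dafachronic acid high control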
hgDAF-12 ag – hgDAF-12 agonism, primary luciferase screen. AID 687014. actives 1.8% (n = 370,000). activation, % at 6.8 µM. HEK293 GAL4-hgDAF12 UAS-luciferase reporter, agonist luminescence; normalized to butyrate control;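 active = activation above a cutoff set at the mean of all screened compounds plus 3 SD, cut at about 10% in these data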;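 note: 0% = DMSO wells and 100% = sodium butyrate wells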
DAX1 inh-1 – blocks DAX1 repression of SF-1 activated StAR promoter | HEK293T StAR-luciferase reporter, SF-1/DAX-1 repression relief | inhibition, % at 6.8 µM | actives 1.1% (n = 370,000) | AID 652010;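 active = inhibition above the mean over all tested compounds plus 3 SD, cut at about 3.6% in these data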;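 note: 0% = DAX-1 cells with DMSO and 100% = cells lacking DAX-1 with DMSO; higher inhibition means more luminescence from relief of DAX-1 repression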
ssDAF12 agonist – S. stercoralis DAF-12 activation, primary screen | activation, % at 6.8 µM | HEK293 ssDAF-12/GRIP1 lit1-tk-luc reporter, luminescence; % of 3 µM dafachronic acid response | actives 1% (n = 370,000) | AID 652126;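 active = activation above the mean over all tested compounds plus 3 SD, cut at about 0.9% in these data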;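 note: 0% = DMSO-only wells and 100% = 3 µM delta7-dafachronic acid wells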
DAX1 inh-2 – inhibitors of human orphan nuclear receptor DAX1 (NR0B1); P51843; inhibition, % at 6.75 µM; actives 0.99% (n = 340,000); HEK293 Gal4-DAX1 luciferase reporter, luminescence; AID 504766;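 active = inhibition above the mean over all tested compounds plus 3 SD, cut at about 4.2% in these data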;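 note: 0% = DAX1-transfected cells with DMSO and 100% = empty-vector control cells with DMSO; inhibition shows as a rise in luminescence from relieved DAX1 repression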
Target sequence (P51843 207-470 limits assumed): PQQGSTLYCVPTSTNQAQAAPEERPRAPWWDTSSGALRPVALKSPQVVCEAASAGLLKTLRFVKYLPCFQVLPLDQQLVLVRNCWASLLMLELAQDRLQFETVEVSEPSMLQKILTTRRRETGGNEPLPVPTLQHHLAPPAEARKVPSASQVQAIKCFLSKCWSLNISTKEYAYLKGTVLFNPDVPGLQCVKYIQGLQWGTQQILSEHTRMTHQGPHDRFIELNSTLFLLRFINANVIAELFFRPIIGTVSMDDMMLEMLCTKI
Starred values were filed as active, the others as inactive; / = no result given; ! = repeats disagree.

SMILES	hcDAF12 agonist	hgDAF-12 ag	DAX1 inh-1	ssDAF12 agonist	DAX1 inh-2
COc1cc(/C=N/n2cnnc2)ccc1OCc1ccc(C)cc1	1.2	11.7*	1.1	-0.5	0.6
COc1ccc(Nc2cc(C)nc3nc(C)nn23)c(OC)c1	-0.8	-2.0	0.1	-0.5	5.1*
Cc1ccc(C(=O)N2CCN(c3ccccc3)CC2)cc1C	1.0	-0.3	1.1	-1.0	0.0
c1ccc2ncc(-n3cnnn3)cc2c1	2.2	2.0	-0.4	-0.9	0.1
O=C(CSc1nnc(-c2cccs2)n1-c1cccc(Cl)c1)c1cccc2c1OCCO2	-1.0	0.8	-0.1	-0.5	6.1*
CN(C)CCOC(=O)C12CC3(C)CC(C)(CC(C)(C3)C1)C2	-1.1	-0.1	0.5	-1.1	1.7
COc1ccc(OCc2cc(C(=O)NC(C)Cc3cccnc3)no2)c(Cl)c1 (stereo unspecified)	-1.7	1.2	-0.7	-1.0	-0.5
COc1ccccc1C1=NOC(Cn2c(=O)c3c(ncn3C)n(C)c2=O)C1 (stereo unspecified)	5.2	1.3	0.4	0.9*	0.0
COc1ccc(C(=O)CSc2nnc(-c3ccc(C(C)(C)C)cc3)n2C)cc1	-3.4	3.9	-0.4	-1.4	/
O=C(NCCc1c[nH]c2ccccc12)c1c(Cl)nc2sccn12	0.0	1.8	0.1	-1.4	-0.5
O=C(NS(=O)(=O)c1ccccc1)c1cccc(Br)c1	-0.9	0.8	-0.9	-1.0	0.7
S=C(Nc1ccc(Br)cc1Cl)N1CCCC1	1.7	7.0	4.1*	-0.2	0.9
COc1ccccc1CNC(=O)COc1cc2c(c3oc(=O)cc(C)c13)CCC(C)(C)O2	1.1	-3.5	0.0	-1.6	4.4*
Nc1nc(Cl)nc2ncn(Cc3ccccc3)c12	0.9	11.2*	1.1	0.2	-1.6
CC(=O)Cc1nsc(Nc2ccc(C)cc2)n1	4.6	12.2*	4.2*	0.8	2.6
Cc1cccc(NC(=O)C(=O)NCC2CCCO2)c1 (stereo unspecified)	2.6	12.7*	3.8*	-0.8	0.1
COc1cc(/C=N/NC(=O)CN(Cc2ccco2)S(=O)(=O)c2ccccc2)ccc1O	-3.0	-2.0	-0.6	-1.2	-1.1
Oc1ccc(/C=N/Nc2ncc(Cl)cc2Cl)cc1	-0.8	2.9	0.5	-1.3	-0.9
CC(=O)c1coc2c1cc(O)c1ccccc12	-1.6	2.0	0.1	-0.8	-0.7
COC(=O)[C@@H]1C[C@H]2CC[C@H](O)C[C@H]2N1Cc1ccc(-c2ccccc2)cc1	-1.7	0.8	-0.3	-1.5	0.4
COc1ccccc1OCC(=O)Nc1ccc2c(c1)OCCO2	1.0	4.3	0.7	-0.1	1.1
CCCN1C(=O)C(=O)N(CC(=O)c2cc(C)n(C3CC3)c2C)C1=O	3.4	10.0	3.8*	-0.8	1.5
S=C(NCc1ccccn1)Nc1ccc(Br)cc1Cl	1.3	5.6	1.8	0.0	5.6*
O=C(CSc1nnc(NC(=O)C2CC2)s1)Nc1ccc(F)cc1	1.1	0.2	-0.4	-1.1	-0.8
Cc1cc(Br)ccc1SCC(=O)OCC(O)=C(C#N)c1nc2ccccc2[nH]1	3.9	-0.4	0.6	-0.6	0.1
SMILES	hcDAF12 agonist	hgDAF-12 ag	DAX1 inh-1	ssDAF12 agonist	DAX1 inh-2
CCCCC[C@@H](C)N1C[C@@H](COCc2ccccc2)Oc2cc(N3CCC[C@H]3CO)ccc2S1(=O)=O	0.6	0.9	-0.9	0.9*	/
NC(=O)c1ccsc1NC(=O)c1cccs1	3.0	3.6	1.7	-1.4	0.1
O=C(CNC(=O)c1ccc(Cl)cc1)OCc1nc2ccccc2s1	6.2*	9.0	0.3	-0.3	-0.8
CC(C)(C)c1ccc(C(=O)Nn2cnnc2)cc1	3.6	4.9	0.1	1.0*	2.9
CCN(CC(=O)NCc1ccncc1)S(=O)(=O)c1cc(Cl)ccc1Cl	-2.8	3.2	0.0	-1.1	4.2*
CC(SCc1ccccc1)C(=O)Nc1ccccc1F (stereo unspecified)	-0.6	0.1	-0.1	-0.6	-2.6
Cc1[nH]c2ccccc2c1/C=N/Nc1ccccc1[N+](=O)[O-]	5.0	3.6	0.1	0.9*	-0.4
COc1cc2c(cc1OC)C1CCc3cc4c(cc3C1N=C2)OCO4 (stereo unspecified)	1.5	11.1*	2.4	-0.3	1.3
CCN(CC)CCCNC(=O)c1cc2c(=O)n(C)c3ccccc3c2n1C	3.2	3.0	3.4	-0.5	7.5*
O=C(C1CCCN1C(=O)c1cccs1)N1CCc2ccccc21 (stereo unspecified)	6.0*	0.6	0.2	-0.1	-1.2
O=C(N/N=C/c1c[nH]c2ccccc12)c1cc(Cl)ccc1O	3.2	5.3	0.5	1.6*	1.5
COc1ccc(-c2nc(=S)c3ccc4ccccc4c3[nH]2)cc1	6.4*	0.7	0.9	1.0*	-0.5
Cc1ccc(/C=N\NC(=O)Cc2noc3ccccc23)cc1	-1.1	1.9	-0.1	-1.1	-0.8
COc1ccccc1C(O)Cc1nc2ccccc2n1C (stereo unspecified)	1.2	4.2	0.4	-0.6	0.3
N#Cc1cc2cc3c(cc2nc1SCC(=O)N1CCOCC1)OCO3	3.5	6.5	1.0	-0.6	6.6*
CC(C)CN1CCN(CCCOC(=O)Nc2cccc3ccccc23)CC1C (stereo unspecified)	0.3	2.8	-0.3	-0.6	-0.6
Cc1c(C(=O)N(C)Cc2cccc(F)c2)oc2c(Cl)cccc12	-2.2	-0.5	0.0	-1.4	0.7
COc1ccc(/C=N/n2c(-c3ccc(C)cc3)n[nH]c2=S)cc1OC	-2.6	-1.6	0.3	-1.1	0.9
CC(=O)Cn1nnc(-c2ccc(C(F)(F)F)cc2)n1	-0.9	1.8	0.8	-1.1	2.9
Cc1cc(N2CCCCC2C)nc(-c2ccccc2O)n1 (stereo unspecified)	-0.3	2.4	-0.4	-1.3	4.4*
CC(C)CN1C(=O)C[C@]2(C(=O)N(C)c3ccc(NC(=O)c4cc(F)ccc4F)cc32)C1c1ccccc1 (stereo partly specified)	3.5	1.0	-1.1	-1.2	/
CC1(CCc2ccccc2)NC(=O)N(CC(=O)Nc2ccccc2)C1=O (stereo unspecified)	0.6	5.7	0.9	-1.0	4.7*
Cc1ccc2nc(N/N=C/c3ccco3)cc(C)c2c1	2.6	10.8*	1.8	-0.7	0.9
Cc1ccc(NC(=O)c2sc(N)nc2-c2ccc([N+](=O)[O-])cc2)c(C)c1	-1.3	-3.2	-0.9	-2.2	0.3
O=C(Cn1cnc2c(oc3nc4c(cc32)CCCC4)c1=O)Nc1ccccc1	-1.2	2.9	-0.1	0.3	0.1
O=c1cc(-c2ccsc2)oc2cc(-c3ccc4c(c3)OCO4)ccc12	0.6	-0.2	-0.5	-1.5	4.7*
COc1ccc(C(=O)N/C(=C\c2cn(C)c3ccccc23)C(=O)NCCCN2CCOCC2)cc1OC	0.2	2.2	-0.3	-0.5	0.1
CCc1sc(C(=O)Nc2ccc(N3CCOCC3)cc2)cc1C	-1.9	8.6	0.3	-1.2	-0.7
